Test results: PubChem BioAssay (NCI)
The panel holds about 83,000 compounds, 20% with a hit somewhere; the sample as a whole holds those more often.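 Assay: single dose, 48 h. Readout: percent growth (0 = no net growth; negative = cell death). Active: <10.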 Activity calls are given as the source filed them.

Assays:
Assay in all cases: NCI-60 one-dose screen, 48 h (100 = growth as untreated, 0 = no growth, -100 = all killed)
Conditions in all cases: 10 µM unless noted
EKVX NSCLC = test system: EKVX NSCLC
SN12C renal = test system: SN12C renal
UO-31 renal = test system: UO-31 renal
TK-10 renal = test system: TK-10 renal
ACHN renal = test system: ACHN renal
CAKI-1 renal = test system: CAKI-1 renal
A498 renal = test system: A498 renal
CCRF-CEM leukemia = test system: CCRF-CEM leukemia
MOLT-4 leukemia = test system: MOLT-4 leukemia

Measured: growth

N#Cc1c(-c2ccc(Cl)cc2)csc1NC(=O)Nc1cccc(C(F)(F)F)c1
active: SN12C renal -17.2% | UO-31 renal -2.89% | ACHN renal 1.09% | MOLT-4 leukemia 7.5%
inactive: EKVX NSCLC 17.3% | TK-10 renal 20.1% | CAKI-1 renal 27.8% | A498 renal 13.8% | CCRF-CEM leukemia 14.1%

CC(C)(O)CC(=O)NCCn1ccc2ncnc(Nc3ccc(Oc4cccc(C(F)(F)F)c4)c(Cl)c3)c21
active: EKVX NSCLC 8.11% | UO-31 renal -6.15% | TK-10 renal -30.3% | ACHN renal 8.71% | A498 renal -28.7% | CCRF-CEM leukemia 7.97% | MOLT-4 leukemia 7.32%
inactive: SN12C renal 12.4% | CAKI-1 renal 19.2%

Cc1ncc(-c2ccnc(Nc3ccc(S(C)(=O)=O)cc3)n2)n1C(C)C
active: EKVX NSCLC -10.5% | SN12C renal 0.723% | UO-31 renal -9.24% | TK-10 renal -3.89% | ACHN renal 0.0849% | CAKI-1 renal 9.99% | A498 renal -42.6% | CCRF-CEM leukemia 4.05% | MOLT-4 leukemia -32.6%

CC(C)(C)OC(=O)N1CCC(O)[C@@H](O[Si](c2ccccc2)(c2ccccc2)C(C)(C)C)[C@H]1/C=C/c1ccccc1 (some centres undefined)
inactive: EKVX NSCLC 40.7% | SN12C renal 73% | UO-31 renal 39.1% | TK-10 renal 66.1% | ACHN renal 41.1% | CAKI-1 renal 45.3% | A498 renal 68.2% | CCRF-CEM leukemia 46.4% | MOLT-4 leukemia 28%

CCS(=O)(=O)N1CCN(c2ccc(Nc3ncc(C(N)=O)c(NC4CC4)n3)cc2)CC1
inactive: EKVX NSCLC 91.6% | SN12C renal 62.8% | UO-31 renal 52.9% | TK-10 renal 87.3% | ACHN renal 85.1% | CAKI-1 renal 97.6% | A498 renal 95.6% | CCRF-CEM leukemia 27.6% | MOLT-4 leukemia 51.7%

C=CC(=O)Nc1cccc(Oc2nc(Nc3ccc(N4CCN(C)CC4)cc3)nc3ccsc23)c1
inactive: EKVX NSCLC 16.4% | A498 renal 33.6%
active: SN12C renal -70.6% | UO-31 renal -89.6% | TK-10 renal -79% | ACHN renal -96.6% | CAKI-1 renal -71.4% | CCRF-CEM leukemia 1.89% | MOLT-4 leukemia -37.7%

Cc1csc(-c2nnc(Nc3ccc(Oc4ncccc4-c4ccnc(N)n4)cc3)c3ccccc23)c1
inactive: EKVX NSCLC 64.8% | SN12C renal 52.1% | UO-31 renal 32.4% | TK-10 renal 39.7% | ACHN renal 38.8% | CAKI-1 renal 50.8% | A498 renal 56.1% | CCRF-CEM leukemia 25.1% | MOLT-4 leukemia 32.3%

C[C@]12O[C@H](C[C@]1(O)CO)n1c3ccccc3c3c4c(c5c6ccccc6n2c5c31)CNC4=O
active: EKVX NSCLC -8.26% | SN12C renal -42% | UO-31 renal -63.1% | TK-10 renal -81.5% | ACHN renal -8.21% | CAKI-1 renal -96.5% | A498 renal -96.1% | CCRF-CEM leukemia 0.654% | MOLT-4 leukemia -18%

COc1ccc(Cl)c(Nc2nc3ccccc3nc2NS(=O)(=O)c2cccc(NC(=O)C(C)(C)N)c2)c1
active: UO-31 renal 8.83% | A498 renal -33.2%
inactive: EKVX NSCLC 48.5% | SN12C renal 51.2% | TK-10 renal 29.8% | ACHN renal 40.3% | CAKI-1 renal 29% | CCRF-CEM leukemia 46.9% | MOLT-4 leukemia 13.4%

CNC(=O)c1cc(Oc2cccc3nc(Nc4ccc(Oc5ccccc5)cc4)ccc23)ccn1
inactive: EKVX NSCLC 62.2% | SN12C renal 81.3% | UO-31 renal 57.9% | TK-10 renal 78.5% | ACHN renal 81.1% | CAKI-1 renal 67.5% | A498 renal 73.8% | CCRF-CEM leukemia 69.5% | MOLT-4 leukemia 42.7%

COc1cc(OC)c(/C=C/S(=O)(=O)Cc2ccc(OC)c(NCC(=O)O)c2)c(OC)c1
inactive: EKVX NSCLC 27.3% | SN12C renal 34% | UO-31 renal 36.3% | TK-10 renal 49.7% | ACHN renal 30.2% | CAKI-1 renal 18.2% | CCRF-CEM leukemia 16.2% | MOLT-4 leukemia 14.5%
active: A498 renal -4.03%

O=C(c1ccc(/C=C/c2n[nH]c3ccccc23)cc1)N1CCNCC1
active: UO-31 renal -7.82%
inactive: EKVX NSCLC 71% | SN12C renal 22.5% | TK-10 renal 53% | ACHN renal 36.5% | CAKI-1 renal 11.7% | A498 renal 37.9% | CCRF-CEM leukemia 53.2% | MOLT-4 leukemia 19.9%

O=c1sn(-c2cccc3ccccc23)c(=O)n1Cc1ccccc1
inactive: EKVX NSCLC 108% | SN12C renal 94.8% | UO-31 renal 86.3% | TK-10 renal 95.5% | ACHN renal 106% | CAKI-1 renal 99% | A498 renal 102% | CCRF-CEM leukemia 64.9% | MOLT-4 leukemia 39.1%

COc1cccc(NC(=O)Nc2ccc(Nc3ncnc4sc5c(c34)CCN(C(=O)CCl)C5)cc2)c1
inactive: EKVX NSCLC 109% | SN12C renal 96.3% | UO-31 renal 66.6% | TK-10 renal 122% | ACHN renal 88.7% | CAKI-1 renal 94.2% | A498 renal 93.1% | CCRF-CEM leukemia 88.4% | MOLT-4 leukemia 92.8%

O=C1OCC2=C1C(c1cccc(F)c1)c1cc3c(cc1N2CCO)OCCO3 (centres undefined)
active: CCRF-CEM leukemia 7.52% | MOLT-4 leukemia 7.49%
inactive: EKVX NSCLC 37.5% | SN12C renal 31% | UO-31 renal 42.1% | TK-10 renal 57.7% | ACHN renal 23.9% | CAKI-1 renal 31.8% | A498 renal 13.4%

Cn1cnc2c(F)c(Nc3ccc(Br)cc3Cl)c(C(=O)NOCCO)cc21
inactive: EKVX NSCLC 54.4% | SN12C renal 65.9% | UO-31 renal 40.9% | TK-10 renal 33.7% | ACHN renal 52.1% | CAKI-1 renal 40.2% | CCRF-CEM leukemia 95.8% | MOLT-4 leukemia 92.2%
active: A498 renal -37%

CC1(O)CC(c2nc(-c3ccc4ccc(-c5ccccc5)nc4c3)c3c(N)nccn23)C1 (centres undefined)
inactive: EKVX NSCLC 58.8% | SN12C renal 41.7% | TK-10 renal 42.6% | ACHN renal 31.7% | CAKI-1 renal 10.1% | CCRF-CEM leukemia 27.1% | MOLT-4 leukemia 12.9%
active: UO-31 renal 6.56% | A498 renal -3.83%

COc1cccc(Nc2ncnn3ccc(CN4CC[C@@H](N)[C@H](O)C4)c23)c1
inactive: EKVX NSCLC 23.8% | SN12C renal 18.9% | CCRF-CEM leukemia 66.2% | MOLT-4 leukemia 17.6%
active: UO-31 renal -34.3% | TK-10 renal -35.3% | ACHN renal 2.8% | CAKI-1 renal -13.5% | A498 renal -38.1%

COc1cc(NC2CCC(=O)N2c2ccc(Cl)cc2Cl)cc(OC)c1OC (centres undefined)
inactive: EKVX NSCLC 100% | SN12C renal 109% | UO-31 renal 94.5% | TK-10 renal 104% | ACHN renal 110% | CAKI-1 renal 95.7% | A498 renal 89.2% | CCRF-CEM leukemia 90.5% | MOLT-4 leukemia 96.2%

CCN(CC)CCN1C(=O)c2cccc3c(-c4ccc5c(c4)ncn5C4CCCCC4)ccc(c23)C1=O
inactive: EKVX NSCLC 15.6% | SN12C renal 23.8% | TK-10 renal 32.1% | ACHN renal 10% | CAKI-1 renal 19.7% | CCRF-CEM leukemia 11.4%
active: UO-31 renal -23.7% | A498 renal -11.6% | MOLT-4 leukemia -9.62%

COc1ccc(-c2ccc3c(N4CCOC[C@@H]4C)nc(N4CCOC[C@@H]4C)nc3n2)cc1CO
active: EKVX NSCLC 7.48% | SN12C renal 9.9% | UO-31 renal -13% | TK-10 renal -30.8% | ACHN renal 5.54% | CAKI-1 renal -14.6% | A498 renal -35.4%
inactive: CCRF-CEM leukemia 16.4% | MOLT-4 leukemia 11.6%

CNC(=O)c1cccc2cc(Oc3ccnc4cc(OCC5(N)CC5)c(OC)cc34)ccc12
inactive: EKVX NSCLC 84.1% | SN12C renal 52.7% | UO-31 renal 37.6% | TK-10 renal 63.9% | ACHN renal 30.9% | CAKI-1 renal 38.2% | A498 renal 57.1% | CCRF-CEM leukemia 44.4% | MOLT-4 leukemia 30.6%

CNC(=O)c1cc(COc2nnc(Nc3ccc(Cl)cc3)c3ccoc23)ccn1
inactive: EKVX NSCLC 56.7% | SN12C renal 38.9% | TK-10 renal 33% | ACHN renal 23.4% | CAKI-1 renal 28.2% | A498 renal 62.6% | CCRF-CEM leukemia 98.2% | MOLT-4 leukemia 73.6%
active: UO-31 renal -3.27%

O=C(CNc1nnc(-c2ccc(Cl)cc2)o1)Nc1ccc(-c2nc3ccccc3s2)cc1
inactive: EKVX NSCLC 104% | SN12C renal 94.5% | UO-31 renal 73.3% | TK-10 renal 91.7% | ACHN renal 112% | CAKI-1 renal 100% | A498 renal 82% | CCRF-CEM leukemia 53.3% | MOLT-4 leukemia 33.2%

O=C(Nc1ccc(-c2ccnc(Nc3ccc(N4CCOCC4)cc3)n2)cc1)[C@@H]1CCCN1
inactive: EKVX NSCLC 71.7% | SN12C renal 45.6% | UO-31 renal 26.5% | TK-10 renal 71.6% | ACHN renal 44.1% | CAKI-1 renal 29.9% | A498 renal 26.2% | CCRF-CEM leukemia 28.1% | MOLT-4 leukemia 21.7%

COc1ccc(C(=O)N2c3ccccc3Sc3ccccc32)c(F)c1
inactive: EKVX NSCLC 44% | SN12C renal 60.8% | UO-31 renal 49.2% | TK-10 renal 44.5% | ACHN renal 48.4% | CAKI-1 renal 45.3% | CCRF-CEM leukemia 17% | MOLT-4 leukemia 27.1%
active: A498 renal 2.13%
